Hits are enriched below; roughly 3.3% of the tested compounds scored in any of these assays.
PI5P4K alpha inh – blocks human PI5P4K alpha kinase activity | PI5P4Kalpha enzyme, ADP-Glo luminescence, 60 min; active compounds read low | 330,000 tested, 1.2% active | max response, % | P48426; active = max response of -50% or lower; inconclusive = between -30% and -50%; inactive = -30% or higher; note: value at the top dose of about 77 µM
Target sequence (P48426 whole entry, looked up): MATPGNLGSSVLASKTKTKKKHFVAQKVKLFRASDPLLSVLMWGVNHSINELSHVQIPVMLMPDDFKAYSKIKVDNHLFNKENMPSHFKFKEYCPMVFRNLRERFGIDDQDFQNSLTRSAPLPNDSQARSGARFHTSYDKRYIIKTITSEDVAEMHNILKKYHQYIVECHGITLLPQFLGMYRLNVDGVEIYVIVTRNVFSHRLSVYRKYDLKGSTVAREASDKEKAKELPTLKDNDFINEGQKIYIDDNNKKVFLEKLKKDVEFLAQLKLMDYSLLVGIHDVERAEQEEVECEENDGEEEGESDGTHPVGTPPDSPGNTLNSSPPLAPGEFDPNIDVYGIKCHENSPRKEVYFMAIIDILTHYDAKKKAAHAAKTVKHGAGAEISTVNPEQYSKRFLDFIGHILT
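qHTS, 1536-well: enzyme/substrate mix, compound by pin tool, 5 microM ATP final; RT 60 min; ADP-Glo reagents 1 (45 min) then 2 (30 min); luminescence.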
PLK1 PBD block – inhibitors of human PLK1 polo-box domain binding | P53350 | Plk1 PBD binding of FITC phosphopeptide, fluorescence polarization | Potency, µM, without a hit: max response, negative = inhibition, actives largely listed as inhibitors | 360,000 tested, 2.8% active | AID 720504; note: potency is the fitted concentration of half-maximal effect; series mostly up to about 57 µM; nearly all actives have a fitted effect of over 65% in size
USP1 inh – USP1/UAF1 (human) deubiquitinase inhibition. recombinant USP1/UAF1, Ub-Rhodamine cleavage fluorescence. Potency, µM (doses to about 57.1 µM), without a hit: at the top dose activity change, negative = inhibition, hits mostly inhibitors. 390,000 tested, 0.23% active. AID 743255; note: potency is the fitted concentration of half-maximal effect; nearly all actives have a fitted effect of over 60% in size
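1 nM enzyme complex + cpd, 15 min RT; start with Ub-Rho 150nM final; kinetic fluorescence ex 480/em 540, 6 reads q60 s. Buffer 50mM HEPES pH 7.8, 0.5mM EDTA, 0.1 mg/ml BSA, 1mM TCEP, 0.01% Tween-20.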
WRN helicase inh – inhibitors of human WRN helicase | Q14191 | WRN helicase unwinding, fluorescent forked duplex, kinetic | Potency, µM (highest dose often 114 µM), for inactives: top-dose activity change, negative = inhibition, usual class: inhibitors | 360,000 tested, 0.46% active | AID 651768; note: potency is the fitted concentration of half-maximal effect; nearly all actives have a fitted effect of over 55% in size
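Kinetic red-fluorescence monitoring (525/598 nm) tracks WRN helicase activity after 100 nM fluorophore-quencher forked duplex and 2 mM ATP are added to 20 nM enzyme pretreated 15 min at room temperature with compound.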
USP2a inh – USP2a (human) protease inhibition | Potency, µM (doses to about 38.3 µM), for inactives: top-dose activity change, negative = inhibition, most hits filed as inhibitors | 330,000 tested, 0.01% active | USP2 core, Ub-CHOP2 coupled fluorogenic reporter, 485/531 | AID 463254;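 note: potency is the fitted concentration of half-maximal effect; plate controls were DMSO wells for no effect and full inhibition by NEM control for full effect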
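USP2 core (10nM final) preincubated 30min RT with compound in 20mM Tris-HCl pH 8.0, 2mM CaCl2, 2mM beta-mercaptoethanol, 0.05% CHAPS; 25nM Ub-CHOP2 plus 25nM reporter substrate added, fluorescence (Ex485/Em531) read after 60min.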
* marks the source's active call; other numbers are inactive results; ? = inconclusive; · = no result given; [ ] = another dose, or the depositor's remark. Unless noted, calls come from the whole dose curve; as a rule, active = well fitted curve in the direction sought with a large enough effect; inconclusive = small, poorly fitted or top-dose-only effect, or another doubt; inactive = no such curve, though single readings can be large; an effect the other way counts as inactive or inconclusive. Unless noted, % is set by controls: 0 for no effect and ±100 for the full control effect.

SMILES | PI5P4K alpha inh | PLK1 PBD block | USP1 inh | WRN helicase inh | USP2a inh
COc1ccc(/C(C)=N/N=C2/NC(=O)CC(C(=O)O)S2)cc1 (stereo not given) | -18 | 12µM* | 4% | -2% | -1%
CN(C(=O)CSc1nc2ccc(NC(=O)CCc3ccccc3)cc2s1)c1ccccc1 | · | · | -23% | · | ·
Cn1c(CSc2nc3ccccc3s2)nc2ccccc21 | -6 | -9% | -9% | -7% | 4%
CCOC(=O)c1c(NC(=O)CSc2n[nH]c(-c3ccco3)n2)sc(C)c1C | -10 | -6% | -6% | -10% | 2%
O=C(CCSCc1cccc(F)c1)NCc1ccc(F)cc1 | -24 | 7.5µM* | -4% | -4% | 1%
COc1ccc(-c2cc3nc(C)n(N)c(=O)c3s2)cc1 | -53* | -3% | -6% | -5% | -1%
CC1(C)C(=O)C=CC(=O)C(C)(C)C(=O)C=CC(=O)C(C)(C)C2=CC=C(O2)C(C)(C)C(=O)C=CC1=O | -3 | 6µM* | -23% | -7% | ·
CCN1C(C(=O)c2ccccc2)=C(OC(=O)c2ccc(Cl)cc2)c2ccccc2S1(=O)=O | · | · | -18% | · | ·
CCCC(=O)OCCNc1cc(SCc2ccco2)c2nonc2c1[N+](=O)[O-] | -61* | ? | -8% | 35µM* | 4%
Cn1c(CCCNC(=O)c2ccco2)nc2ccccc21 | -70* | -23% | -17% | -30% | ·
CCN1C(=NCc2cc(OC)c(OC)c(OC)c2)N[C@@H](c2cccc(F)c2)C(C(=O)OC)=C1C | · | · | · | · | -7%
Cc1cc(NC(=O)N2CCC(CN3CCCCCC3)CC2)ccc1Br | · | · | -13% | · | ·
Oc1ccc2ccccc2c1N=Nc1ccc(F)cc1 | 0 | 13% | -6% | -14% | 19%
CCOC(=O)/C(C#N)=C1\CCCN1CC(N)=S | ? | 21µM* | -10% | -8% | 0%
Cc1ccc(NC(=O)CSc2nncn2C)c(C)c1 | · | · | -24% | · | ·
Cc1ccc(N2CC(c3nnc(NC(=O)c4ccco4)s3)CC2=O)cc1Cl (stereo not given) | · | · | -14% | · | ·
COc1ccc(OCC(=O)Nc2ccc(C(=O)Nc3ccccc3C(=O)O)cc2)cc1 | ? | -25% | -25% | -5% | 1%
COc1ccccc1N1CCN(C(=O)C(CCSC)NS(=O)(=O)c2ccc3c(c2)oc(=O)n3C)CC1 (stereo not given) | · | · | -30% | · | ·
CC(C)NC(=O)COc1ncnc2sccc12 | · | -5% | -16% | 2% | 4%
CCOc1cccc(/C=C(/C#N)c2nc3ccccc3[nH]2)c1OCC(=O)O | -1 | -3% | -24% | -9% | -2%
CC(C)CNC(=O)c1ccc(C2SCC(=O)N2Cc2ccccc2)cc1 (stereo not given) | -10 | 24µM* | -10% | 3% | 0%
CCc1ccc(NC(=O)Cn2ccn(-c3ccc(C)c(C)c3)c(=O)c2=O)cc1 | · | · | -9% | · | ·
CCCc1nc2oc3ccccc3c(=O)c2c(=O)n1-c1ccc(C)cc1 | -14 | 1% | -17% | 5% | -11%
COc1ccc(C(=S)N2CCCCCC2)cc1 | -22 | 27µM* | -10% | 4% | 3%
Cc1nc(N2CCCCC2)c2sc(=S)n(C)c2n1 | 0 | -16% | -4% | 2% | -1%
SMILES | PI5P4K alpha inh | PLK1 PBD block | USP1 inh | WRN helicase inh | USP2a inh
Cc1nn(Cc2ccccc2)c2c1C(c1ccc(Cl)cc1)C(C#N)=C(N)O2 (stereo not given) | · | 27µM* | -16% | -19% | 3%
Cc1cccc(-n2ccnc2SCC(=O)Nc2nccs2)c1C | -13 | 27µM* | -16% | 9% | -1%
O=C(O)CN1C(=O)/C(=C\c2cccc(OCc3ccccc3)c2)SC1=S | -1 | 24µM* | -20% | -9% | -1%
Cc1cc(C)c2c(CC(=O)Nc3ccc(S(=O)(=O)N4CCCC(C)C4)cc3)coc2c1 (stereo not given) | · | · | -5% | · | ·
COc1cccc(C2NC(=O)c3sc(=S)n(-c4ccccc4)c3N2)c1 (stereo not given) | -2 | -30% | -17% | -1% | -1%
Cc1cc(C)n(C(C[N+](=O)[O-])c2ccc(Cl)cc2)n1 (stereo not given) | -4 | 17µM* | -17% | -37% | -6%
O=C(NC(=S)Nc1cccc(S(=O)(=O)NC2=NCCC2)c1)c1cc(-c2ccco2)nc2ccccc12 | -50* | ? | -2% | ? | -4%
O=C(N/N=C/c1ccc([N+](=O)[O-])o1)c1ccc(NS(=O)(=O)c2cccs2)cc1 | -62* | -23% | -13% | -10%[11.6 µM] | 3%
CCNc1nc(NCC)nc(N(C#N)CCOc2ccccc2)n1 | 2 | 11µM* | -17% | 2% | -1%
Cn1c(=O)c2c(ncn2CC(=O)N2CCN(c3ccc(F)cc3)CC2)n(C)c1=O | -7 | 27µM* | -9% | 7% | 0%
CCCCNC(=O)CSc1nc2n[nH]c(C)c2c(=N)n1-c1ccccc1CC | · | · | 5% | · | ·
COC(=O)[C@]1(C)CCC[C@@]2(C)C3CC[C@@]4(C)C[C@]3(CCC21)CC(=O)N4 (stereo not given in full) | 1 | -8% | -18% | 1% | 0%
COc1ccc(NC(=S)NNC(=O)COc2ccc(Cl)cc2Cl)cc1 | -5 | -27% | -2% | -22% | -1%
CCCCCCCc1ccc(C2NC(=S)NC3=C2C(=O)c2ccccc23)cc1 (stereo not given) | -28 | 21µM* | -22% | 1% | 2%
O=c1nc2s/c(=C\c3ccc(-c4ccccc4[N+](=O)[O-])o3)c(=O)n2nc1-c1ccccc1 | ? | ? | ? | 14µM* | 3%
COc1ccccc1NC(=O)CSc1nnc(NC(=O)Nc2ccc(C)cc2)s1 | · | · | -10% | · | ·
Cc1nn(-c2ccccc2)c2c1C(c1ccccc1)C(C#N)=C(N)O2 (stereo not given) | -12 | 27µM* | -18% | 1% | 2%
CCCN(Cc1cc2cccc(C)c2[nH]c1=O)C(=O)c1cccc(Cl)c1 | · | · | -6% | · | ·
COc1cccc2sc(NC(=O)c3ccc(S(=O)(=O)N4CCC(C)CC4)cc3)nc12 | · | · | -23% | · | ·
O=C(O)CCCN1C(=O)/C(=C\C(Cl)=C\c2ccccc2)SC1=S | -19 | 11µM* | ? | ? | 0%
CC(=O)Nc1ccc(/C(C)=N/Nc2nc(N3CCOCC3)nc(N3CCOCC3)n2)cc1 | 2 | 30µM* | 0% | -2% | 0%
COc1ccc(OC)c(S(=O)(=O)NCC(c2cccs2)S(=O)(=O)c2ccc(F)cc2)c1 (stereo not given) | · | · | -12% | · | ·
Cn1cc(C(=O)c2ccccc2)cc1-c1nc2ccccc2n1C | -5 | 0% | -20% | 3% | 0%
Oc1ccc(Br)cc1CNc1nccs1 | 2 | -10% | -11% | -3% | 1%
CC1C=CCC2C(=O)N(c3ccccc3OC(=O)c3cccs3)C(=O)C12 (stereo not given) | -3 | -5% | -8% | -2% | 4%
SMILES | PI5P4K alpha inh | PLK1 PBD block | USP1 inh | WRN helicase inh | USP2a inh
CC(=O)N1c2ccc(S(=O)(=O)NCCC(=O)NCc3ccc(Cl)cc3)cc2CC1C (stereo not given) | 0 | 6% | -17% | 3% | 4%
CC1=Nc2ccccc2/C1=C/c1c(N)n2c(S(=O)(=O)CC(C)C)nsc2nc1=O | -65* | ? | -22% | ? | 3%
O=C(Nc1ccc(S(=O)(=O)Nc2cnc3ccccc3n2)cc1)c1ccc(Cl)cc1Cl | -5 | -14% | -17% | -11% | ·
CC(=O)Nc1cc(-c2cccc(C(=O)NCCN(C)C)c2)cn2c(-c3cccc(C(F)(F)F)c3)cnc12 | ? | -13% | · | 79µM* | ·
COc1ccccc1-c1nn2c(C3COc4ccccc4O3)nnc2s1 (stereo not given) | -21 | 12µM* | -26% | -11% | 3%
O=C1c2ccccc2C(=O)N1CCCCCCc1ccccc1 | 21 | -3% | ? | 2% | -2%
CCOc1ccccc1Nc1nc(-c2ccc(C)cc2)c(CC(=O)O)s1 | · | · | 4% | · | ·
CCC(C)NC(=O)CCc1c(C)nc2cc(-c3ccc(OC)cc3OC)nn2c1C (stereo not given) | · | · | -24% | · | ·
O=C(COC(=O)CCC(=O)c1ccc(F)cc1)NCc1ccc(Cl)cc1 | -1 | -6% | -21% | -5% | 0%
O=C(Cn1nnnc1-c1ccccc1F)Nc1ccc(F)c(F)c1 | · | · | -19% | · | ·

Assay outcomes as filed in PubChem BioAssay.
